The source made the active and inactive calls. Rule for the calls: active = hit-call score of the fitted dose curve at least 0.9, where 1 is the maximum; inactive = score below 0.9.
Tests used:
[1] = ATG_GLI_CIS: Attagene CIS-FACTORIAL HepG2 Assay for human Zinc Finger Protein GLI1 (AID 2282945); details: HepG2, Attagene cis-factorial reporter mRNA, GLI element; actives raise or lower the signal
How it was run: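 HepG2 cells transiently transfected with cis-promoter multiplexed reporter units report endogenous transcription factor activity. After 24 h chemical exposure, reporter mRNA was quantified by RT-PCR, 6-FAM labelling, HpaI digestion and capillary electrophoresis, with bidirectional fitting against DMSO.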

[2] = biological target: Bile acid receptor (Homo sapiens) (UniProt Q96RI1); assay: ATG_IR1_CIS: Attagene CIS-FACTORIAL HepG2 Assay for human Nuclear Receptor Subfamily 1 Group H Member 4 (NR1H4), IR1 submotif (AID 2282946); details: IR1 reporter transcription, actives raise or lower the signal
How it was run: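 Transient MRTU transfection, HepG2; 24 h dosing; RNA → RT-PCR → 6-FAM primer extension → HpaI digest → capillary electrophoresis fluorescence. Gain/loss of signal fitted relative to DMSO.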

[3] = ATG_GRE_CIS: Attagene CIS-FACTORIAL HepG2 Assay for human Glucocorticoid Response Elements (GRE) (AID 2282947); details: HepG2 GRE cis-reporter, Attagene multiplex mRNA; actives raise or lower the signal
How it was run: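 Following 24 h chemical exposure of transiently transfected HepG2 cells, total RNA was reverse-transcribed and reporter cDNA amplified, fluorescently labelled and sized by capillary electrophoresis. Signal gain or loss was fitted relative to DMSO vehicle.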

[4] = ATG_ISRE_CIS: Attagene CIS-FACTORIAL HepG2 Assay for human Interferon Regulatory Factor 1 (IRF1) binding to an Interferon-Stimulated Response Element (ISRE) (AID 2282948); details: HepG2 ISRE cis-reporter (Attagene), mRNA transcription readout; actives raise or lower the signal
How it was run: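 Cell-based cis-reporter assay; HepG2; 24 h exposure; reporter mRNA by RT-PCR plus capillary electrophoresis fluorescence; activity in either direction scored relative to DMSO.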

[5] = ATG_M_32_CIS: Attagene CIS-FACTORIAL HepG2 Assay for M32 Transcription Factor (Internal Marker) (AID 2282949); details: HepG2 Attagene cis-factorial M32 reporter, mRNA; actives raise or lower the signal;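 note: background control marker of the multiplexed CIS panel rather than a real target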
How it was run: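 HepG2 cells transiently transfected with multiplexed cis-regulated reporter units, dosed 24 h. Reporter mRNA quantified by RT-PCR, 6-FAM labelling, HpaI digestion and capillary electrophoresis; bidirectional fit vs DMSO.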

[6] = ATG_M_06_CIS: Attagene CIS-FACTORIAL HepG2 Assay for M06 Transcription Factor (Internal Marker) (AID 2282950); details: HepG2 Attagene CIS-FACTORIAL M06 internal marker reporter; actives raise or lower the signal
How it was run: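 Fluorescence-labelled RT-PCR products from cis-promoter reporter units, cut with HpaI and resolved by capillary electrophoresis, give the signal. Cells are human HepG2, dosed for 24 h. Serves as background control, fitted relative to DMSO.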

[7] = biological target: Hypoxia-inducible factor 1-alpha (Homo sapiens) (UniProt Q16665); assay: ATG_HIF1a_CIS: Attagene CIS-FACTORIAL HepG2 Assay for human Hypoxia Inducible Factor 1 (HIF1A) (AID 2282951); details: HepG2 Attagene cis-factorial HIF1a reporter transcription; actives raise or lower the signal
How it was run: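 RT-PCR/capillary electrophoresis fluorescence readout of reporter transcripts from endogenous-TF-driven cis elements in transfected HepG2 cells, 24 h exposure; activity fitted in both directions against DMSO controls.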

[8] = biological target: Hepatocyte nuclear factor 6 (Homo sapiens) (UniProt Q9UBC0); assay: ATG_HNF6_CIS: Attagene CIS-FACTORIAL HepG2 Assay for human Hepatocyte Nuclear Factor 6 (HNF6) (AID 2282952); details: HepG2 Attagene cis-factorial HNF6 reporter transcription; actives raise or lower the signal
How it was run: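 Multiplexed mRNA reporter assay in transfected HepG2; 24 h dosing; RT-PCR plus capillary electrophoresis fluorescence; DMSO-referenced bidirectional curve fitting.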

[9] = biological target: Heat shock factor protein 1 (Homo sapiens) (UniProt Q00613); assay: ATG_HSE_CIS: Attagene CIS-FACTORIAL HepG2 Assay for human Heat Shock Transcription Factor 1 (HSE) (AID 2282953); details: HepG2 HSE cis-reporter, Attagene RNA transcription; actives raise or lower the signal
How it was run: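 After a 24 h incubation with test chemical, transfected HepG2 cells were harvested for RNA; reporter transcripts were measured by RT-PCR and capillary electrophoresis. Values reflect gain or loss of signal relative to DMSO.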

[10] = ATG_MRE_CIS: Attagene CIS-FACTORIAL HepG2 Assay for human Metal Responsive Element (MRE) (AID 2282954); details: HepG2 MRE cis-reporter transcription, Attagene multiplex; actives raise or lower the signal
How it was run: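 Step one: transfect HepG2 with cis-regulated reporter units. Step two: dose 24 h. Step three: isolate RNA, RT-PCR, 6-FAM label, HpaI digest, capillary electrophoresis. Fit bidirectionally to DMSO.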

[11] = ATG_PBREM_CIS: Attagene CIS-FACTORIAL HepG2 Assay for human Phenobarbital-responsive Enhancer Module (PBREM) (AID 2282955); details: HepG2 PBREM cis-reporter, Attagene multiplexed transcription; actives raise or lower the signal
How it was run: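 Reporter mRNA read by RT-PCR, 6-FAM primer extension, HpaI digestion and capillary electrophoresis. Transfected HepG2 cells, 24 h compound exposure. Gain or loss of signal fitted bidirectionally relative to DMSO baseline.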

[12] = biological target: Paired box protein Pax-6 (Homo sapiens) (UniProt P26367); assay: ATG_Pax6_CIS: Attagene CIS-FACTORIAL HepG2 Assay for human Paired Box 6 (PAX6) (AID 2282956); details: HepG2 CIS-FACTORIAL PAX6 reporter transcription, RNA readout; actives raise or lower the signal
How it was run: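 Multiplexed cis-reporter HepG2 system; 24 h treatment; reporter mRNA read by RT-PCR/CE fluorescence; bidirectional fit vs DMSO.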

[13] = ATG_PXRE_CIS: Attagene CIS-FACTORIAL HepG2 Assay for human Pregnane X Receptor Element (PXRE) (AID 2282957); details: HepG2 Attagene CIS-FACTORIAL PXRE reporter, mRNA; actives raise or lower the signal
How it was run: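 Cells: HepG2, transiently transfected reporter units under cis promoter control. Exposure: 24 h. Detection: reporter mRNA via RT-PCR/CE fluorescence; bidirectional fitting, DMSO-referenced.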

[14] = ATG_PPRE_CIS: Attagene CIS-FACTORIAL HepG2 Assay for human Peroxisome Proliferator-activated Response Element (PPRE) (AID 2282958); details: HepG2 PPRE cis-element reporter, Attagene transcription factor profiling; actives raise or lower the signal
How it was run: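 Read-out: fluorescent reporter mRNA fragments resolved by capillary electrophoresis after RT-PCR. HepG2 cells carried transiently transfected PPRE-driven cis reporter constructs and were dosed for 24 h; gain or loss of signal fitted relative to DMSO.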

[15] = ATG_RORE_CIS: Attagene CIS-FACTORIAL HepG2 Assay for human RAR-related Orphan Receptor Element (RORE) (AID 2282959); details: HepG2 Attagene cis-factorial RORE reporter, mRNA; actives raise or lower the signal
How it was run: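 Readout: fluorescent reporter mRNA by RT-PCR plus capillary electrophoresis, 24 h after dosing transfected HepG2 cells. Endogenous transcription factor activity on a cis promoter element is measured. Gain or loss of signal fitted against DMSO.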

[16] = ATG_Sox_CIS: Attagene CIS-FACTORIAL HepG2 Assay for human SRY-box transcription factor (SOX) (AID 2282960); details: HepG2 Attagene cis-factorial SOX reporter, mRNA; actives raise or lower the signal
How it was run: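 Read-out: fluorescent RT-PCR products of SOX1-linked reporter transcripts resolved by capillary electrophoresis, fitted bidirectionally against DMSO. Transiently transfected HepG2 cells, 24 h after chemical exposure, endogenous transcription factor activity.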

[17] = biological target: Transcription factor Sp1 (Homo sapiens) (UniProt P08047); assay: ATG_Sp1_CIS: Attagene CIS-FACTORIAL HepG2 Assay for human Specificity Protein 1 (Sp1) (AID 2282961); details: HepG2 Sp1 cis-reporter transcription, actives raise or lower the signal
How it was run: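 Read-out: fluorescence of 6-FAM-labeled, HpaI-digested RT-PCR products separated by capillary electrophoresis. HepG2 cells carried transfected cis-element reporter units and were exposed to chemicals for 24 h; gain or loss of signal fitted relative to DMSO.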

[18] = ATG_SREBP_CIS: Attagene CIS-FACTORIAL HepG2 Assay for human Sterol Regulatory Element Binding (SREBP) (AID 2282962); details: HepG2 Attagene cis-factorial SREBP reporter, mRNA; actives raise or lower the signal
How it was run: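 mRNA induction of transfected cis-promoter reporters in HepG2 cells, 24 h post-dose. Detection: RT-PCR with 6-FAM-labelled products, HpaI digest, capillary electrophoresis. DMSO served as negative control and baseline.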

[19] = biological target: Signal transducer and activator of transcription 3 (Homo sapiens) (UniProt P40763); assay: ATG_STAT3_CIS: Attagene CIS-FACTORIAL HepG2 Assay for human Signal Transducer and Activator of Transcription 3 (STAT3) (AID 2282963); details: HepG2, Attagene cis-factorial STAT3 reporter transcription; actives raise or lower the signal
How it was run: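 Transcript-level reporter assay. HepG2 transient MRTU transfection, 24 h exposure, fluorescence detection after RT-PCR and CE; DMSO baseline.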

[20] = ATG_TA_CIS: Attagene CIS-FACTORIAL HepG2 Assay for human TA Basal Promoter (AID 2282964); details: HepG2 Attagene CIS-factorial TA basal promoter reporter; actives raise or lower the signal
How it was run: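 Multiplexed mRNA reporter assay, HepG2, 24 h. Reporter cDNA amplified, 6-FAM primer-extended, HpaI-cut, CE-sized; DMSO = negative control and baseline.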

Measured: AC50

Paired box protein Pax-6 (Homo sapiens), sequence (P26367 whole entry, looked up): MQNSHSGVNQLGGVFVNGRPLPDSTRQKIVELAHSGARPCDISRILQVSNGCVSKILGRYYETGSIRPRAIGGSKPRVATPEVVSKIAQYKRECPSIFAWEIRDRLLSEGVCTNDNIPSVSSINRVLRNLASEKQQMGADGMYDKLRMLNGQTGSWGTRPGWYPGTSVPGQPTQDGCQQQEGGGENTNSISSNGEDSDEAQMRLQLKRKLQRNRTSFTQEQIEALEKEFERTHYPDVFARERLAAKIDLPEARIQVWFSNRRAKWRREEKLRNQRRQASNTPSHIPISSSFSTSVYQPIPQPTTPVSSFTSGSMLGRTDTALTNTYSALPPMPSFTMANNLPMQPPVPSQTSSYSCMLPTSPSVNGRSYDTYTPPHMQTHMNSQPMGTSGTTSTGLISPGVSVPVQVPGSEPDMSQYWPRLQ
Heat shock factor protein 1 (Homo sapiens), sequence (Q00613 whole entry, looked up): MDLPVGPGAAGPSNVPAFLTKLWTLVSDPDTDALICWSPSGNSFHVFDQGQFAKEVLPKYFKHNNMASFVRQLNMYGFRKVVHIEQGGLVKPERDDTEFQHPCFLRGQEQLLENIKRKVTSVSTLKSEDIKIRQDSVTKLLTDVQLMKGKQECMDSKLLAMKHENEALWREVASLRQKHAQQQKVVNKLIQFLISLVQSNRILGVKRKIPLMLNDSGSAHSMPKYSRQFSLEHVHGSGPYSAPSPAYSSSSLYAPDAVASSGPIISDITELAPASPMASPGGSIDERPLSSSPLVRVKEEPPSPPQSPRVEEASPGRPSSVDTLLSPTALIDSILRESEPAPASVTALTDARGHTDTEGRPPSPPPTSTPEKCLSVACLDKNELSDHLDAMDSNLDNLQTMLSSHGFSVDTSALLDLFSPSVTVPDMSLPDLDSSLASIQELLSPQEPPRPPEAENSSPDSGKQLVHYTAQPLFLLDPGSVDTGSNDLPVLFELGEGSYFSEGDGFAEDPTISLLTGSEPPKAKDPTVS
Bile acid receptor (Homo sapiens), sequence (Q96RI1 whole entry, looked up): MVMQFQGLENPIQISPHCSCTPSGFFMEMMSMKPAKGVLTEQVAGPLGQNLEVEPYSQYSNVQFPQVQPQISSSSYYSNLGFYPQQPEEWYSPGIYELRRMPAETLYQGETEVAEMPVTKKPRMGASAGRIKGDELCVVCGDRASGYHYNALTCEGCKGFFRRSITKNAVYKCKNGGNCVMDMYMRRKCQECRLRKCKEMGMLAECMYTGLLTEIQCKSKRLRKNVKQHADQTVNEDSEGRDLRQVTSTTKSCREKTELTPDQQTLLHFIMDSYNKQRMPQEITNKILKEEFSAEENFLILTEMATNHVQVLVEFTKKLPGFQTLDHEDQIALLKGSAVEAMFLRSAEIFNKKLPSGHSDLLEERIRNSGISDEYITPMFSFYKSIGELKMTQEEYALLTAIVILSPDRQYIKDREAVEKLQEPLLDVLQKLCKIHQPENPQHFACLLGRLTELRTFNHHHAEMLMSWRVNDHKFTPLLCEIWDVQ
Hypoxia-inducible factor 1-alpha (Homo sapiens), sequence (Q16665 whole entry, looked up): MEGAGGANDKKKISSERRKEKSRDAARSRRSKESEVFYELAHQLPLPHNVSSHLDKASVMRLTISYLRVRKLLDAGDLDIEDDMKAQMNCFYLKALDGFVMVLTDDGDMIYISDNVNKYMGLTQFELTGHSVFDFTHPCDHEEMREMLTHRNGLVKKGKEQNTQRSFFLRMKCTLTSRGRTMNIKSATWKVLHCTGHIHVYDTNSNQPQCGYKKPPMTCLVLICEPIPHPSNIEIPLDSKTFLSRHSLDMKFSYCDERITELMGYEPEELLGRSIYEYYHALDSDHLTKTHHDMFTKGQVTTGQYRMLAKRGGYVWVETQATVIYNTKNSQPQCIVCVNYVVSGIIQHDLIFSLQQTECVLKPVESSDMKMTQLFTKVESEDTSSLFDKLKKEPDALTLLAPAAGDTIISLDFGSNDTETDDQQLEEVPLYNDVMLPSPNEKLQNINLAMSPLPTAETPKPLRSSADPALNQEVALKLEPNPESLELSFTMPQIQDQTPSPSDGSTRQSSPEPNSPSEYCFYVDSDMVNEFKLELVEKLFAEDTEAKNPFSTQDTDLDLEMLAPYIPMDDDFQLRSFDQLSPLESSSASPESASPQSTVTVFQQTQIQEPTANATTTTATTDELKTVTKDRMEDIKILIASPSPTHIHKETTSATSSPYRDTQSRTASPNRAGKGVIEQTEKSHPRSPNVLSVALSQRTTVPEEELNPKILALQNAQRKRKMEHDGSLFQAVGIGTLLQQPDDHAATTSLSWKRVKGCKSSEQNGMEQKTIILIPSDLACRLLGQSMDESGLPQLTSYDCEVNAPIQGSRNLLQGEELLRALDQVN
Signal transducer and activator of transcription 3 (Homo sapiens), sequence (P40763 whole entry, looked up): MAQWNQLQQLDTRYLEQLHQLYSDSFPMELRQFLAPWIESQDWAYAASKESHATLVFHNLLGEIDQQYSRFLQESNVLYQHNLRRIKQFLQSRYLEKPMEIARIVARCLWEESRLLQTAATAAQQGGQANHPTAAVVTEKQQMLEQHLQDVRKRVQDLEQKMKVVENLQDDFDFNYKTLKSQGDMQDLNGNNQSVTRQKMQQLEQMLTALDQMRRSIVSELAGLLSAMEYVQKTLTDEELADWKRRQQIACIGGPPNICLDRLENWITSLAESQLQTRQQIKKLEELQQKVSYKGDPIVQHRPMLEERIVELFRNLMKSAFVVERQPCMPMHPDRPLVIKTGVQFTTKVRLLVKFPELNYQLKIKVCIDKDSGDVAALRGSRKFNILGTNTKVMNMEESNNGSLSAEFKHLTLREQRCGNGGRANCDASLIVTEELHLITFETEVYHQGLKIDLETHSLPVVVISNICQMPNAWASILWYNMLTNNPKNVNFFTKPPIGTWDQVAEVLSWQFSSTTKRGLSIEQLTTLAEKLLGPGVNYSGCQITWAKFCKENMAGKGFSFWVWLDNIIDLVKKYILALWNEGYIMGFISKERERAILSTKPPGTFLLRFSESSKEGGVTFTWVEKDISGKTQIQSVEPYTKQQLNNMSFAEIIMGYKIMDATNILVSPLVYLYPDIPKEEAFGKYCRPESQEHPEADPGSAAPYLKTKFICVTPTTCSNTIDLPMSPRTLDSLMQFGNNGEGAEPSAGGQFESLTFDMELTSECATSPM
Transcription factor Sp1 (Homo sapiens), sequence (P08047 whole entry, looked up): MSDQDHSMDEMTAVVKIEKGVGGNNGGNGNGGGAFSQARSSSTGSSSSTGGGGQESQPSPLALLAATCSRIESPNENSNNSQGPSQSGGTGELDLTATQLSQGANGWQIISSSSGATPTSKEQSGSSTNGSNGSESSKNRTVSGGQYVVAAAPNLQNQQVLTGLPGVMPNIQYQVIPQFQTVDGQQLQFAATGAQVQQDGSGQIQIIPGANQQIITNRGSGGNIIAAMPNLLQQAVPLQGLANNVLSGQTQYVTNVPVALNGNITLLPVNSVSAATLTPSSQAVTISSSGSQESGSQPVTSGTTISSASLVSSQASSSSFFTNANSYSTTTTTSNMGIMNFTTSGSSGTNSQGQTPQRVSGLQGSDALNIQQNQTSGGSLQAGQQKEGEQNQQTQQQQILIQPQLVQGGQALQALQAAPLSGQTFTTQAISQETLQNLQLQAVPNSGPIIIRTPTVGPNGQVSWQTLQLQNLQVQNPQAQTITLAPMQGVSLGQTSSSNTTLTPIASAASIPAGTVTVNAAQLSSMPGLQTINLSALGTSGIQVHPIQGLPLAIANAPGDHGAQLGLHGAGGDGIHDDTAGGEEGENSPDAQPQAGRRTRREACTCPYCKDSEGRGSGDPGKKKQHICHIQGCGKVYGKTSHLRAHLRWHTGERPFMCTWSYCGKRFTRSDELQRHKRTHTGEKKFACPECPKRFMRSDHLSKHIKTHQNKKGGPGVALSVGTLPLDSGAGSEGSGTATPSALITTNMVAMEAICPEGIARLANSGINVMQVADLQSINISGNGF
Hepatocyte nuclear factor 6 (Homo sapiens), sequence (Q9UBC0 whole entry, looked up): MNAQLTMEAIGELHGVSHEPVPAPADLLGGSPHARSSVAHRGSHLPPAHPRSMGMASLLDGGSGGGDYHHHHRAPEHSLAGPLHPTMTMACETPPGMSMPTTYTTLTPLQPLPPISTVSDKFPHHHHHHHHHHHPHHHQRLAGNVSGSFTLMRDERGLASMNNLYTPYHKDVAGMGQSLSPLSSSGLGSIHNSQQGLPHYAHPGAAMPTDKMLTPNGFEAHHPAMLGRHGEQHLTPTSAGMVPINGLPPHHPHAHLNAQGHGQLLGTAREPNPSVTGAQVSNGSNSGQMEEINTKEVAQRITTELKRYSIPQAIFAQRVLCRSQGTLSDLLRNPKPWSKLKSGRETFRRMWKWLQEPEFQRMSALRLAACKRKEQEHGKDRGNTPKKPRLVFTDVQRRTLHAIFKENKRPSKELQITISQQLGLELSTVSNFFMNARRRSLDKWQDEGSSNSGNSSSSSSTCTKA

CC(C)=CCCC(C)CCOC(=O)C(C)C (configuration not stated)
inactive: all assays above

CC(C)OC(=O)c1ccccc1C(=O)OC(C)C
active: [13] 3.7 µM
not listed: [11]
inactive: all other assays above

CCCCCCCCCCCCCCCC[N+](C)(C)Cc1ccccc1
active: [2] 10.2 µM | [4] 47.6 µM | [9] 24.5 µM | [17] 132 µM
inactive: all other assays above

O=C(O)C(F)(F)C(F)(F)C(F)(F)C(F)(F)C(F)(F)C(F)(F)C(F)(F)C(F)(F)C(F)(F)C(F)F
active: [4] 27.1 µM | [10] 25.3 µM | [13] 18.8 µM | [14] 9.33 µM
inactive: all other assays above

FC(F)(F)C(F)(F)C(F)(F)C(F)(F)C(F)(F)C(F)(F)CC1CO1 (configuration not stated)
not listed: [13]
inactive: all other assays above

FC(F)(F)C(F)(F)C(F)(F)C(F)(F)C(F)(F)CCI
active: [13] 39.9 µM
not listed: [11]
inactive: all other assays above

Source: PubChem BioAssay (EPA / NIEHS)
